Screens (PubChem BioAssay)
GPR151 ag = activators of human GPR151, primary screen, cell-based, PathHunter beta-arrestin, luminescence; G-protein coupled receptor 151 (Homo sapiens), Q8TDV0; PathHunter beta-arrestin GPR151 cells; activation, % at 11.2 µM; actives 1% (n = 650,000); AID 1508602, 2020; in the data active means activation above about 4.9%
TEAD-YAP block = TEAD-YAP interaction inhibition, primary screen, TEAD-YAP interaction inhibitor project, luminescence, HEK-TIYL cells; TEAD-Gal4/YAP UAS-luciferase luminescence; inhibition, % at 9.12 µM; actives 1.4% (n = 640,000); in the data active means inhibition above about 32%
MITF inh = MITF inhibitors, primary screen, biochemical, AlphaScreen, human. Microphthalmia-associated transcription factor (Homo sapiens), O75030. inhibition, % at 2.6 µM. actives 0.91% (n = 650,000). AlphaScreen MITF homodimerization, bead proximity signal; in the data active means inhibition above about 50%
Target sequence (O75030 whole entry, looked up): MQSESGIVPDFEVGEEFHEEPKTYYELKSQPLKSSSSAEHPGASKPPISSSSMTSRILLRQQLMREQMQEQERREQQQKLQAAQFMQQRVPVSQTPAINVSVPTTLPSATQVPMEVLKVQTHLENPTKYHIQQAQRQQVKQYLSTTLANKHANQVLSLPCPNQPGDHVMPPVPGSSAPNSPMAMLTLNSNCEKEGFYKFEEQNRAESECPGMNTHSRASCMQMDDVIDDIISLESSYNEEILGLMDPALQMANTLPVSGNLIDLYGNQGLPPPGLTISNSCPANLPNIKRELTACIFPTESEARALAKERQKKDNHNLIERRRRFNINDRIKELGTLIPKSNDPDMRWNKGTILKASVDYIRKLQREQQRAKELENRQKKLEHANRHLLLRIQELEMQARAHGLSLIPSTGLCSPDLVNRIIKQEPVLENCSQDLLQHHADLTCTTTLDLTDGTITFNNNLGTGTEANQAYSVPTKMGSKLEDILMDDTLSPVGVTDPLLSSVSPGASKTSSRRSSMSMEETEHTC
FBW7 activator = FBW7 E3 ligase activators, primary screen, biochemical, AlphaScreen, human; F-box/WD repeat-containing protein 7 (Homo sapiens), Q969H0; normalized activity (activation), % at 26.1 µM; actives 0.13% (n = 650,000); AlphaScreen FBW7–phospho-cyclin E peptide binding, activator screen; in the data active means normalized activity above about 1.9%;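 further: purified mutant Fbw7 with reduced substrate affinity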
GPR151 confirm = GPR151 activators, triplicate retest, confirmation, cell-based, PathHunter beta-arrestin, luminescence; activation, % at 11.2 µM; GPR151 PathHunter beta-arrestin cells, 90 min; % of EA-reagent control over plate median; shares compounds with GPR151 ag; 6,700 tested, under 10 active;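 active means mean percent activation across replicates above the confirmation screen cutoff of 4.91%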
GPR119 ag = GPR119 activators in beta-arrestin cells, counter-screen for GPR151 activator project, cell-based, PathHunter beta-arrestin, luminescence, triplicate; shares compounds with GPR151 ag; 90 min; 0 = compound-well median, 100 = enzyme-acceptor control; activation, % at 11.2 µM; actives 0.3% (n = 6,700);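 active means mean percent activation in the counterscreen above 29.09%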;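 further: counterscreen on off-target GPR119 to flag nonselective hits from the GPR151 activator screen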
A number is an active result; . = inactive; / = no result shown; ! = not confirmed by another sample. Compounds with a hit are over-represented: about 3.5% of the library has one in this group of screens.

SMILES | GPR151 ag | TEAD-YAP block | MITF inh | FBW7 activator | GPR151 confirm | GPR119 ag
Cc1ccc(S(=O)(=O)NC(C)C(=O)Nc2ccc(C(F)(F)F)cc2)cc1 (configuration not stated) | . | . | . | . | / | /
CN1CCN(c2c(F)cc3c(=O)c(C(=O)O)cn(CCF)c3c2F)CC1 | 6.3! | . | . | . | . | .
COc1ccc2oc(-c3ccccc3)c(C(=O)Nc3nccs3)c2c1 | 6.2 | . | . | . | . | .
Cc1cc2cc(CNC(=O)CCC3CCCCC3)ccc2[nH]1 | . | . | . | . | / | /
CC(C(=O)OCC(=O)c1ccc(Br)cc1)N1C(=O)c2ccccc2C1=O (configuration not stated) | . | . | . | . | / | /
CC(C)N(CCNc1nc(NC2CCC(O)CC2)nc2c1ncn2Cc1ccc(C(F)(F)F)cc1)C(C)C (configuration not stated) | . | . | . | . | / | /
CCN(CC)CCOC(=O)/C=C/c1ccc(OC)cc1 | . | . | . | . | / | /
NCc1ccc(C(=O)NC(c2ccc(Cl)cc2)c2nc3ccc(-c4cn[nH]c4)cc3c(=O)[nH]2)cc1 (configuration not stated) | . | . | . | . | / | /
O=C(COc1ccc(C(=O)N2CCN(c3ccccc3Cl)CC2)cc1)C1CC1 | . | . | . | . | / | /
COc1ccc(NC(=S)NN2CCOCC2)cc1OC | 14 | . | . | . | . | .
O=C(/C=C\N1CCCCC1)c1ccc(Cl)cc1 | 6.1 | . | . | . | . | .
Cc1cc(C(=O)NNC(=O)NC23CC4CC(CC(C4)C2)C3)ccc1[N+](=O)[O-] | . | . | . | . | / | /
COCCN=c1scc(-c2ccco2)n1/N=C/c1ccc(O)c(O)c1O | . | . | . | . | / | /
CCOC(=O)c1c(C)c(C(=O)NCCc2ccc(OC)c(OC)c2)c(C)n1C | . | . | . | . | / | /
COC(=O)[C@@H]1CC[C@H](C)[C@@H](c2ccc(C)cc2)N1C(=O)c1ccc(/C=N/OC[C@@H](O)[C@H]2O[C@@H]3OC(C)(C)O[C@@H]3[C@H]2O)cc1 | 6.7 | / | . | . | . | .
CCc1ccc2c(c1)/C(=C/C(=O)c1cccs1)C(=O)N2 | 17 | . | . | . | . | .
CCN1CCN(CCCNC(=O)CCCNC(=O)Cn2cnc3sc4c(c3c2=O)CCCC4)CC1 | . | . | . | . | / | /
COC(=O)CSc1nc(N)c2c3c(sc2n1)COC(C(C)C)C3 (configuration not stated) | . | . | . | . | / | /
CC(=O)Nc1c2c(nn1-c1ccc(Cl)cc1)CS(=O)(=O)C2 | 7.8 | . | . | . | . | .
COC(=O)c1ccc(N=Nc2c(C)c(C#N)c(O)[nH]c2=O)cc1 | . | . | . | . | / | /
COc1ccccc1C(=O)NC1(C(F)(F)F)C(=O)N(C2CCCCC2)C(C)=C1C(C)=O (configuration not stated) | . | . | . | . | / | /
CCOc1ccc(/C=C2/N=C(c3cncc(Br)c3)OC2=O)cc1 | 5.0 | . | . | . | . | .
CC(C)c1ccc(N(CC(=O)Nc2ccc(F)c(Cl)c2)S(C)(=O)=O)cc1 | . | . | . | . | / | /
Cc1ccc(C(=O)Nc2cccc(C(F)(F)F)c2)o1 | 7.1 | . | . | . | . | .
CCCCSc1nnc2c(n1)OC(c1cc3c(cc1Cl)OCO3)Nc1ccccc1-2 (configuration not stated) | . | . | . | . | / | /
SMILES | GPR151 ag | TEAD-YAP block | MITF inh | FBW7 activator | GPR151 confirm | GPR119 ag
C=CCSc1ncnc2sc(C)c(C)c12 | 5.3 | . | . | . | . | .
Cc1nnc(SCC(=O)Nc2nc(-c3ccc(Cl)cc3)ns2)s1 | 5.2 | . | . | . | . | .
CCOc1ccccc1NC(=O)C(=O)N/N=C/c1cccc(Cl)c1Cl | . | . | . | . | / | /
O=C1CCCN1CN(C(=O)c1ccccc1F)c1nc2ccccc2s1 | . | . | . | . | / | /
O=C(c1ccc([N+](=O)[O-])cc1)c1ccc(Cl)c(Cl)c1 | . | . | . | . | / | /
O=C(Cc1sc(-c2ccccc2)nc1-c1cccs1)N1CCN(c2ncccn2)CC1 | . | . | . | . | / | /
CC(C)CC1NC(=O)N(CC(=O)Nc2cccc(I)c2)C1=O (configuration not stated) | 8.8 | . | . | . | . | .
Cc1ccc(C(=O)Nc2ccc(F)c([N+](=O)[O-])c2)o1 | 5.4 | . | . | . | . | .
Cc1ccc(S(=O)(=O)NC(=O)N2c3ccccc3CCc3ccccc32)cc1 | 7.4 | . | . | . | . | .
CSCC(=O)N1CCCC(C(=O)Nc2ccc(-c3cccc(F)c3)cc2)C1 (configuration not stated) | 5.6 | . | . | . | . | .
O=S(=O)(c1ccc(F)cc1)N1CCSCC1 | 5.8 | . | . | . | . | .
COc1cc(NC(=O)Cc2ccc(Cl)cc2)c(OC)cc1Cl | . | . | . | . | / | /
Cc1oc(-c2ccc(Cl)cc2)nc1CSCC(=O)NC1CC1 | . | . | . | . | / | /
CCNS(=O)(=O)c1ccc(NC(=O)Nc2cccc([N+](=O)[O-])c2)cc1 | 13 | . | . | . | . | .
Cc1ccccc1N1C(=O)NC(=O)/C(=C\c2ccc(O)c(O)c2)C1=O | . | . | . | . | / | /
CSc1ccc(Cl)c(C(=O)Nc2nc(C)cs2)c1 | . | . | . | . | / | /
CC(C)(C)C(=O)N1CCC(C(=O)NC(c2ccccc2)c2ccco2)CC1 (configuration not stated) | . | . | . | . | / | /
CCOc1ccccc1NC(=O)c1cc(S(=O)(=O)NCCC2=CCCCC2)ccc1F | . | . | . | . | / | /
Nc1nc(Nc2ccccc2)cc(-c2cccs2)n1 | 6.2 | . | . | . | . | .
Cc1nc(N2CCC(C(N)=O)CC2)c2c(-c3cccs3)csc2n1 | 5.4 | . | . | . | . | .
OCCNc1nc(NCc2ccc3c(c2)OCO3)nc2c1ncn2Cc1ccc(C(F)(F)F)cc1 | . | . | . | . | / | /
COc1ccc(C[C@H](N)C(=O)N[C@@H]2[C@@H](CO)OC(n3cnc4c(N(C)C)ncnc43)[C@@H]2O)cc1 (some centres not stated) | 6.8! | 100.1 | . | . | . | .
Cc1cccc(NC(=O)c2nc(S(C)(=O)=O)ncc2Cl)c1 | . | . | . | . | / | /
CC1=C(C(=O)O)N2C(=O)[C@@H](NC(=O)[C@H](N)C3=CCC=CC3)C2SC1 (some centres not stated) | . | . | . | . | / | /
CCCCOc1ccc(C(=O)N/C(=C\c2ccco2)C(=O)OC)cc1 | . | . | . | . | / | /
CC(=O)NNC(=O)CSc1nnc2c3c(C)c(C)sc3nc(C(C)C)n12 | . | . | . | . | / | /
CCN(CC)S(=O)(=O)c1ccc(N/N=C/c2ccc(O)c(OC)c2)nc1 | . | . | . | . | / | /
NC(=O)c1ccccc1NC(=O)CCn1c(=O)oc2ccccc21 | 5.0 | . | . | . | . | .
Cc1nc2ccccc2/c(=N/Nc2ccc([N+](=O)[O-])cc2)n1N | . | . | . | . | / | /
COc1ccc(CN2CCN(Cc3ccc(OC)c(OC)c3OC)CC2)cc1OC | 5.9 | . | . | . | . | .
